# From PubChem BioAssay AID1578 (Sanford-Burnham Center for Chemical Genomics, 2009)
# The whole screen tested about 290,000 compounds, of which about 3,000 (1%) were called active. This is one part of a sample in which actives are shown more often than they occur. Unmarked numbers belong to inactive results. Cut-off read from the data, not from the text of the source: active = inhibition mostly above about 36% (no sharp cut-off); inactive = mostly below about 34%.
# Assay: NOD1 signaling inhibitors, primary screen, cell-based, luminescence, uHTS (AID 1578);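 note: HEK-293T reporter cells stimulated with the NOD1 agonist gamma-tri-DAP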
# Conditions: NOD1-driven NF-kB luciferase reporter cells, at 4 µM, active compounds read high
row,SMILES,inhibition
1,CCCCCCCCCC[N+](C)(C)CC/C=C1/c2ccccc2Sc2ccc(Cl)cc21,-0.8%
2,CN(Cc1ccccc1)c1nc(N)c([N+](=O)[O-])c(Nc2cccc(F)c2)n1,-10.7%
3,CCOC(=O)c1c2c3c(cccc3[nH]c1=O)C(=O)c1ccccc1-2,-40.2%
4,COCCn1c(C)cc(/C=C2/NC(=O)N(Cc3ccc(C)cc3)C2=O)c1C,-2.2%
5,CCCCCn1c2c(c(=N)c3ccccc31)CCC2,-13.6%
6,O=C(OCCN1CCCCC1)c1cccc(F)c1,-21.9%
7,Cc1ccc2[nH]cc(/C=C/c3cc[n+](C)cc3)c2c1,4.2%
8,COc1cccc(NC(=O)Nc2cccn(Cc3ccccc3)c2=O)c1,-11%
9,CN1c2ccsc2/C(=N/Nc2ccccc2)CS1(=O)=O,-41.3%
10,CC(C)OC(=O)c1cc2c(=O)[nH]c(C(Cl)(Cl)Cl)nc2o1,-25.8%
11,CC(=O)c1ccccc1NC(=O)COC(=O)/C(=C/c1ccccc1)n1nnnc1C,-8%
12,COc1cccc(C2CC(c3cccs3)=NN2S(C)(=O)=O)c1OC (stereo not drawn),-30.3%
13,COCCn1c(C)cc(C(=O)COC(=O)c2ccccc2Br)c1C,67.9% (active)
14,N#C/C(=C(/O)COC(=O)CCc1ccc(S(=O)(=O)N2CCOCC2)cc1)c1nc2ccccc2[nH]1,93.4% (active)
15,O=C(c1cc2ccccn2n1)N1CCN(c2cccc(C(F)(F)F)c2)CC1,19.8%
16,Cc1cc(OCC(=O)Nc2ccncc2)ccc1Br,49.9%
17,CC1(c2cc([N+](=O)[O-])cc([N+](=O)[O-])c2)CC(C)(C)N(C(=O)c2ccccc2)c2ccccc21 (stereo not drawn),4.5%
18,COc1ccc(/C=C/C(=O)c2ccncc2)c2ccccc12,6.3%
19,CCNc1nc(NC(C)C)nc(Oc2ccc(OCCOc3ccc(C)cc3)nn2)n1,-39.7%
20,O=C(CCl)NCc1cc(-c2ccc(Cl)cc2)no1,87.7% (active)
21,CCOC(=O)c1cnn(-c2ccc(C(F)(F)F)cn2)c1N,-92.9%

row,SMILES,inhibition
1,CN(C)c1oc(/C=C/c2cccs2)nc1S(=O)(=O)c1ccccc1,32.1%
2,CCN(CC)c1ccc(/C=N/NC(=O)Nc2ccccc2)cc1,-54%
3,O=C(NNc1ccc(F)cc1F)C1CCC1,-1.9%
4,Cc1cnc(C(=O)Nc2ccc(N3CCOCC3)cc2)cn1,-18.5%
5,CCC(CC)c1nnc(NC(=O)c2cccc(S(=O)(=O)N3CCc4ccccc43)c2)s1,56.8%
6,Cc1ccc(C(=O)NC(=S)N2CCN(c3ccccc3F)CC2)cc1,19.9%
7,CCOC(=O)NC(=O)/C(C#N)=N\Nc1ccc(Cl)cc1,-37.5%
8,CC(NC(=O)c1cnc2ccccc2n1)c1ccccc1 (stereo not drawn),78.3% (active)
9,CCCCc1ccc(NC(=O)C(=O)NCCN2CCN(C(=O)c3ccc([N+](=O)[O-])cc3)CC2)cc1,0.1%
10,COCCN(Cc1cc2cc(C)ccc2n2nnnc12)C(=S)Nc1ccccc1C,52.2% (active)
11,O=C(Nc1cccnc1)Nc1cc(Cl)cc(Cl)c1,76.8% (active)
12,CC1CCCN(S(=O)(=O)c2ccc(NC(=O)Cn3nnc(-c4ccccc4F)n3)cc2)C1 (stereo not drawn),-31.2%
13,O=[N+]([O-])c1ccc(-c2cnc3ccccc3n2)cc1,-42.9%
14,Cc1cc(Cl)ccc1OCC(=O)Nc1ccncc1,23.8%
15,CCOc1ccccc1NC(=O)c1cc(C(=O)c2cc(OC)ccc2O)coc1=N,-9.3%
16,CCCNC(=O)c1ccc(N2CCC3(CC2)CC(c2ccccc2)=NO3)c(NC(=O)c2cccc(OC)c2)c1,77.4% (active)
17,CCC(CC)c1nnc(NC(=O)c2ccc3c(c2)OCO3)s1,-53.7%
18,Cc1cccc(NC(=S)NNc2ncc(C(F)(F)F)cc2Cl)c1,34.9%
19,CN(C(=O)c1ccccc1C(=O)OCC(=O)NC(=O)NC(C)(C)C)C1CCCCC1,-11.4%
20,Cc1ccc(OCC(=O)Nc2cccc(S(=O)(=O)NC3=NCCCCC3)c2)cc1C,-93%
21,O=C(CSc1ncnc2c1oc1ccccc12)NCc1ccco1,72.8% (active)

row,SMILES,inhibition
1,CCC(=O)N1CCc2cc(S(=O)(=O)Nc3ccccc3C)ccc21,3.4%
2,CC(O)[C@H]1CNC(=O)C(=O)N1CCCCC1CCCCC1 (stereo partly drawn),-9.4%
3,O=C(CCS(=O)(=O)c1ccccc1)Nc1ccc2c(c1)OCO2,-59.3%
4,Cc1[nH]oc(=O)c1N=Nc1c(Cl)cccc1Cl,-17%
5,CCC(C)(C(=O)NC1CCCCC1)N(C(=O)CNC(C)=O)c1c(C)n(C)n(-c2ccccc2)c1=O (stereo not drawn),-13.9%
6,O=C(NCCc1csc(-c2ccccc2)n1)c1c(F)cccc1F,-19.1%
7,CCn1c(SCC(=O)N2CCCc3ccccc32)nc2ccccc2c1=O,-37.5%
8,COc1ccc(OCCN2CCN(C(=O)c3ccc(OC)c(OC)c3)CC2)cc1,-11.7%
9,COc1ccc2[nH]c(C(=O)Nc3ncc(C)cc3Br)cc2c1,1.8%
10,Cc1cc(=O)[nH]c(SC(C)C(=O)Nc2cccc3ccccc23)n1 (stereo not drawn),-23.2%
11,Cc1nnc(SCC(=O)NC2CC2)s1,-18.8%
12,Cc1ccc(C(=O)N(CC#N)CC#N)cc1C,-16.5%
13,O=C(CN1CCOCC1)N/N=C/c1ccc(-c2cccc(Cl)c2Cl)o1,-9.3%
14,O=C(Oc1ccc(Br)cc1C(=S)N1CCOCC1)c1ccc(F)cc1,-9.9%
15,COC(=O)c1sc(SC)c(S(=O)(=O)C(C)C)c1N/N=C(\C#N)C(=O)c1ccccc1,-8.9%
16,NC(=S)NN=C1c2cc(S(=O)(=O)N3CCOCC3)ccc2-c2ccc(S(=O)(=O)N3CCOCC3)cc21,-20.4%
17,O=C(COc1ccc(Cl)cc1)NCCCn1ccnc1,-7.5%
18,Cc1ccc(OCC(=O)N2CCc3ccccc3C2)cc1,4.6%
19,Cc1nn(CC(=O)N2CCN(C)CC2)c(=O)c2c1sc1ccccc12,-7.7%
20,COc1ccc(C2C=C(Nc3ccccc3)C(=O)N2c2ccccc2)cc1OC (stereo not drawn),4.9%
21,COC(=O)C(=Cc1ccccc1[N+](=O)[O-])C(=O)OC,28.4% (active)
